Source: the supplement of paper PMC6555819

How the values were obtained:
Assay in all cases: PBM binding z-score (relative to random genomic background probes); higher = stronger binding; sequences stand for … in GC…GCGATTGACAGCGTAGAATGAAGG
[1] = tested on: FXR:RXRa (NR concentration 270 nM, RXRa partner concentration 90 nM)
Outline: (§1)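 Custom Agilent 4×180K protein-binding microarrays carried double-stranded probes. Their 34-nt variable regions held direct-repeat seeds, single-nucleotide variants, half-site ablations and random human genomic background sequences. Arrays were incubated 1 h with ligand-free nuclear receptor dimers in PBS pH 7.4, 2% milk, 0.02% Triton X-100, 1 mM DTT, 0.2 mg/mL BSA and 0.4 mg/ml salmon testes DNA. Antibodies against each partner (one per run) detected binding, and scanned fluorescence was regression-normalized. Binding z-scores use random background probes as reference.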

[2] = tested on: LXRa:RXRa (NR concentration 270 nM, RXRa partner concentration 90 nM)
Outline: as §1

[3] = tested on: LXRa homodimer (NR concentration 270 nM)
Outline: as §1

[4] = tested on: LXRb:RXRa (NR concentration 270 nM, RXRa partner concentration 90 nM)
Outline: as §1

[5] = tested on: LXRb homodimer (NR concentration 270 nM)
Outline: as §1

[6] = tested on: PPARa:RXRa (NR concentration 270 nM, RXRa partner concentration 90 nM)
Outline: as §1

[7] = tested on: PPARg:RXRa (NR concentration 180 nM, RXRa partner concentration 90 nM)
Outline: as §1

[8] = tested on: PPARg:RXRa 270nM:90nM, anti-RXR (NR concentration 270 nM, RXRa partner concentration 90 nM)
Outline: as §1

[9] = tested on: PPARg:RXRa 30nM:10nM, anti-RXR (NR concentration 30 nM, RXRa partner concentration 10 nM)
Outline: as §1

[10] = tested on: PPARg:RXRa 90nM:30nM, anti-RXR (NR concentration 90 nM, RXRa partner concentration 30 nM)
Outline: as §1

[11] = tested on: PPARg:RXRa DBDmut IVT, anti-RXR (DBD mutation: RXRa K156A/R161A, NR concentration 270 nM, RXRa partner concentration 90 nM)
Outline: as §1

[12] = tested on: PPARg:RXRa IVT, anti-PPARg (NR concentration 270 nM, RXRa partner concentration 90 nM)
Outline: as §1

[13] = tested on: PPARg DBDmut:RXRa IVT, anti-PPARg (DBD mutation: PPARg1 K132A/R137A, NR concentration 270 nM, RXRa partner concentration 90 nM)
Outline: as §1

[14] = tested on: PPARg DBDmut IVT, anti-PPARg (DBD mutation: PPARg1 K132A/R137A, NR concentration 270 nM)
Outline: as §1

[15] = tested on: PPARg homodimer (NR concentration 180 nM)
Outline: as §1

[16] = tested on: PXR:RXRa (NR concentration 270 nM, RXRa partner concentration 90 nM)
Outline: as §1

[17] = tested on: PXR homodimer (NR concentration 270 nM)
Outline: as §1

[18] = tested on: RARa:RXR (NR concentration 270 nM, RXRa partner concentration 90 nM)
Outline: as §1

[19] = tested on: RARa homodimer (NR concentration 270 nM)
Outline: as §1

[20] = tested on: RARb:RXRa (NR concentration 270 nM, RXRa partner concentration 90 nM)
Outline: as §1

Sequence | PBM binding z-score [1] | PBM binding z-score [2] | PBM binding z-score [3] | PBM binding z-score [4] | PBM binding z-score [5] | PBM binding z-score [6] | PBM binding z-score [7] | PBM binding z-score [8] | PBM binding z-score [9] | PBM binding z-score [10] | PBM binding z-score [11] | PBM binding z-score [12] | PBM binding z-score [13] | PBM binding z-score [14] | PBM binding z-score [15] | PBM binding z-score [16] | PBM binding z-score [17] | PBM binding z-score [18] | PBM binding z-score [19] | PBM binding z-score [20]
CCTGCTAGGTCCATGGTCAGCTAAAGCAGCTCGC | -0.648 | -0.658 | -0.744 | -0.958 | -0.563 | -0.447 | -0.772 | -0.287 | -1.2 | -0.648 | -0.414 | -0.603 | -1.47 | -1.26 | -0.704 | -0.449 | -1 | -0.64 | -1.05 | 0.441
CGAACTGGGTCAGAACAGGACAGTGAAGGATGAT | 0.455 | 0.381 | -0.423 | 0.0427 | -0.721 | 2.66 | 4.95 | 3.9 | 1.63 | 3.42 | 6.73 | 6.56 | 2.09 | 2.05 | 0.887 | 1.06 | -0.389 | 1.31 | 0.0168 | 2.23
ATCGAAAGGTCGAGGTGATTATAGAGAAAGGGAA | 4.57 | 3.62 | 0.192 | 2.64 | 0.41 | 4.56 | 3.24 | 3.59 | 1.31 | 2.75 | 0.469 | 2.16 | 1.08 | 1.21 | 1.85 | 2.51 | 0.0251 | 3 | 0.473 | 4.2
CCTTACGGTTCAAGGTTATAGCACGGGTGGTACG | 2.11 | 1.96 | 0.742 | 1.66 | 0.441 | 2.53 | 0.899 | 1.18 | 0.229 | 0.767 | -0.682 | 0.211 | 0.502 | -0.14 | 1.49 | 2.28 | 1.34 | 2.24 | 1.14 | 1.73
AGCATGAGGTTATACGTAGATCAGGGAAGAAAGT | 1.93 | 1.8 | 0.246 | 1.47 | 0.257 | 2.43 | 0.933 | 0.729 | 0.259 | 0.586 | 0.656 | 0.149 | 0.86 | 0.438 | 0.658 | 0.995 | 0.948 | 1.38 | 0.699 | 1.46
CCTAGTAGGCCAGGGTCACTCAAGCATTTCGCTT | 1.96 | 1.56 | -0.322 | 2.01 | -0.98 | 3.69 | 3.5 | 4.07 | 1.36 | 3.22 | 4.28 | 4.48 | -0.152 | -1.37 | 0.886 | 2.55 | -0.126 | 2.8 | -0.346 | 2.65
ATCTCTCGGTAACCAAGTTCAGTGAATGCCGAAC | 0.00199 | 0.567 | 1.33 | 0.672 | 0.975 | 0.668 | -0.0283 | 0.289 | -0.287 | 0.0566 | -0.264 | 0.594 | 0.5 | 0.409 | 0.702 | 1.85 | 1.8 | 0.427 | 0.774 | 0.997
